Measurements as given in PubChem BioAssay (NCATS).
Inconclusive results are not listed. The source made the active and inactive calls. Unless noted, calls come from the whole dose curve; as a rule, active = well fitted inhibition curve with a large enough effect; inconclusive = small, poorly fitted or top-dose-only effect; inactive = flat fitted curve, though single readings scatter.

Tests used:
[1] = S16 Schwann cell PMP22 intronic element beta-lactamase assay (AID 624044; calls by dose curve; note: nearly all actives have a fitted effect of over 15% in size)
Method in brief: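 Rat S16 Schwann cells with beta-Lac driven by a PMP22 intronic element, compound-treated 24 h at 37 °C. LiveBLAzer FRET B/G read: 460 nm normalized to potassium clavulanate vs DMSO; 535 nm FRET as viability; concentration-effect curves classified.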

C2A = experiment: qHTS profiling for inhibitors of Plasmodium falciparum proliferation (AID 504749); note: nearly all actives have a fitted effect of over 60% in size; note: potency is the fitted concentration of half-maximal effect; details: P. falciparum in erythrocytes, SYBR Green DNA, 72 h; series mostly up to 28.7 µM
Method in brief: (§1)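 Three-day growth assay of blood-stage parasites in erythrocytes (0.3% parasitemia, 2.5% hematocrit) at 37 C, 5% CO2, quantified by SYBR Green DNA staining after overnight detergent lysis.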

CP185 = experiment: as above; details: P. falciparum in erythrocytes, SYBR Green DNA, 72 h; series mostly up to 28.7 µM
Method in brief: as §1

CP191 = experiment: as above; details: P. falciparum in erythrocytes, SYBR Green DNA, 72 h; series mostly up to 28.7 µM
Method in brief: as §1

CP194 = experiment: as above; details: P. falciparum in erythrocytes, SYBR Green DNA, 72 h; series mostly up to 28.7 µM
Method in brief: as §1

CP201 = experiment: as above; details: P. falciparum in erythrocytes, SYBR Green DNA, 72 h; series mostly up to 28.7 µM
Method in brief: as §1

CP211 = experiment: as above; details: P. falciparum in erythrocytes, SYBR Green DNA, 72 h; series mostly up to 28.7 µM
Method in brief: as §1

CP215 = experiment: as above; details: P. falciparum in erythrocytes, SYBR Green DNA, 72 h; series mostly up to 28.7 µM
Method in brief: as §1

CP247 = experiment: as above; details: P. falciparum in erythrocytes, SYBR Green DNA, 72 h; series mostly up to 28.7 µM
Method in brief: as §1

CP250 = experiment: as above; details: P. falciparum in erythrocytes, SYBR Green DNA, 72 h; series mostly up to 28.7 µM
Method in brief: as §1

CP256 = experiment: as above; details: P. falciparum in erythrocytes, SYBR Green DNA, 72 h; series mostly up to 28.7 µM
Method in brief: as §1

CP260 = experiment: as above; details: P. falciparum in erythrocytes, SYBR Green DNA, 72 h; series mostly up to 28.7 µM
Method in brief: as §1

CP266 = experiment: as above; details: P. falciparum in erythrocytes, SYBR Green DNA, 72 h; series mostly up to 28.7 µM
Method in brief: as §1

CP269 = experiment: as above; details: P. falciparum in erythrocytes, SYBR Green DNA, 72 h; series mostly up to 28.7 µM
Method in brief: as §1

CP291 = experiment: as above; details: P. falciparum in erythrocytes, SYBR Green DNA, 72 h; series mostly up to 28.7 µM
Method in brief: as §1

CP305 = experiment: as above; details: P. falciparum in erythrocytes, SYBR Green DNA, 72 h; series mostly up to 28.7 µM
Method in brief: as §1

CP315 = experiment: as above; details: P. falciparum in erythrocytes, SYBR Green DNA, 72 h; series mostly up to 28.7 µM
Method in brief: as §1

CP325 = experiment: as above; details: P. falciparum in erythrocytes, SYBR Green DNA, 72 h; series mostly up to 28.7 µM
Method in brief: as §1

CP329 = experiment: as above; details: P. falciparum in erythrocytes, SYBR Green DNA, 72 h; series mostly up to 28.7 µM
Method in brief: as §1

DIV14 = experiment: as above; details: P. falciparum in erythrocytes, SYBR Green DNA, 72 h; series mostly up to 28.7 µM
Method in brief: as §1

Measured: Potency

C[C@@H]1C[C@H]2[C@H]3C[C@@H](F)C4=CC(=O)C=C[C@]4(C)[C@@]3(Cl)[C@@H](O)C[C@@]2(C)[C@@H]1C(=O)COC(=O)C(C)(C)C
active: CP260 12.6 µM
inactive: all other assays above

C[C@H]1C[C@@H]2[C@H]3CCC4=CC(=O)C=C[C@@]4(C)[C@@]3(Cl)[C@@H](O)C[C@]2(C)[C@]1(OC(=O)c1ccco1)C(=O)CCl
active: CP215 5.1 µM | CP260 3.98 µM | DIV14 5.1 µM
inactive: [1]

CO/N=C(\C(=O)N[C@@H]1C(=O)N2C(C(=O)[O-])=C(C[N+]3(C)CCCC3)CS[C@@H]12)c1csc(N)n1
inactive: all assays above
